CHO-K1 Ca PAM = nonselective activator or artifact in parental CHO-K1 calcium assay; ATP EC20, Fluo-8 calcium fluorescence; 0% at ATP EC20, 100% at ATP max; activation, % at 3 µM; 360,000 compounds, 0.02% hits; AID 602247;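 active = activation above the run cutoff, the mean activation of all test compounds plus 3 SD, cut at about 40% in these data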;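 also: peak over basal fluorescence ratio in a 140 s read after ATP addition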
CHO-K1 Ca ag = nonselective activator or artifact in parental CHO-K1 cells. Fluo-8 calcium fluorescence; scaled to maximal ATP response, vehicle zero. activation, % at 3 µM. 360,000 compounds, 0.48% hits; in the data active = activation above about 15%;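 also: untransfected CHO-K1 host cells lacking M1 receptor as counterscreen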
CHRM1 PAM = potentiates human M1 receptor response to acetylcholine; P11229; CHO-K1 hM1, Fluo-8 calcium fluorescence, ACh EC20; 0% = ACh EC20, 100% = maximal ACh; activation, % at 3 µM; 360,000 compounds, 0.088% hits; in the data active = activation above about 19%, passing the limit was not always enough
Target sequence (P11229 whole entry, looked up): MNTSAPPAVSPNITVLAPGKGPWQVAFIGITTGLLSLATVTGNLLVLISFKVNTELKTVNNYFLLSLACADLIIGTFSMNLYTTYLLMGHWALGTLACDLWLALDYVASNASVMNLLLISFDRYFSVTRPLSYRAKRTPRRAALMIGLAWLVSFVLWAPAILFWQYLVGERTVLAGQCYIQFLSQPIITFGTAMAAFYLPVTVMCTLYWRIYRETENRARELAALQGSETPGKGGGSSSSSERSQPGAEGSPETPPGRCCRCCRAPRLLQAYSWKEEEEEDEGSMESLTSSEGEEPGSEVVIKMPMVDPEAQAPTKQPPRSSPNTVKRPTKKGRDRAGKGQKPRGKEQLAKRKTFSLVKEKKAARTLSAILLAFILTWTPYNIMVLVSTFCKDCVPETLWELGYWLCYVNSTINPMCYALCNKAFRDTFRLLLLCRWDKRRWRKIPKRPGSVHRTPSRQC
CHO-K1 Ca antag = M1 antagonist counterscreen hit in parental CHO-K1 cells. 360,000 compounds, 0.6% hits. ATP-induced calcium, Fluo-8 fluorescence. inhibition, % at 3 µM;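 active = inhibition above a per-plate cutoff, the plate's mean sample inhibition plus 3 SD, cut at about 24% in these data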;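 also: 0% = DMSO plus EC80 ATP and 100% = DMSO alone without ATP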
M1 ag = agonists of human M1 muscarinic receptor. activation, % at 3 µM. CHO-K1 hM1, Fluo-8 calcium fluorescence, agonist mode; 0% DMSO, 100% acetylcholine EC100. P11229. AID 588814. 360,000 compounds, 0.33% hits;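 active = activation above the run's mean compound activation plus 3 SD, cut at about 16% in these data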;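 also: peak over basal fluorescence ratio within a 140 s kinetic read after compound addition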
CHRM1 antagonist = antagonists of human M1 muscarinic receptor. CHO-K1 hM1, Fluo-8 calcium fluorescence, ACh EC80 antagonist. P11229. 360,000 compounds, 1.3% hits. AID 588852. inhibition, % at 3 µM;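 active = percent inhibition above its own plate's cutoff, namely the mean of that plate's compound wells plus 3 SD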;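 also: peak over basal fluorescence ratio during 140 s after agonist addition; 0% = ACh EC80 plus DMSO and 100% = DMSO alone without agonist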
Starred values were filed as active, the others as inactive. Sampled rows, rich in hits. Any-hit rate of the full collection: about 2.3%.

For Cc1ccnc(NC(=O)C2CC(=O)N(c3ccc4c(c3)OCCO4)C2)c1 (centres undefined) the results were CHO-K1 Ca PAM -4, CHO-K1 Ca ag 3, CHRM1 PAM 9, CHO-K1 Ca antag 4, M1 ag 1 and CHRM1 antagonist -9.
Screening O=[N+]([O-])c1ccc(NC(=S)NCCc2ccc(Cl)cc2)cc1 returned CHO-K1 Ca PAM 12, CHO-K1 Ca ag 8, CHRM1 PAM -11, CHO-K1 Ca antag 14, M1 ag 1 and CHRM1 antagonist 35*.
`NC(=O)c1ccsc1NC(=O)CN1CCN(S(=O)(=O)c2ccccc2C(F)(F)F)CC1` gave CHO-K1 Ca PAM 13, CHO-K1 Ca ag 16*, CHRM1 PAM -15, CHO-K1 Ca antag -14, M1 ag 4 and CHRM1 antagonist 24.
Screening CCOC(=O)CSc1nnc(CNc2ccc(Cl)cc2)n1Cc1ccccc1 returned CHO-K1 Ca PAM 0, CHO-K1 Ca ag 7, CHRM1 PAM -7, CHO-K1 Ca antag 12, M1 ag 3 and CHRM1 antagonist 24.
For CCCOc1ccc(C(=O)NNC(=S)NC(=O)c2ccccc2[N+](=O)[O-])cc1 the results were CHO-K1 Ca PAM 7, CHO-K1 Ca ag 15*, CHRM1 PAM 5, CHO-K1 Ca antag 3, M1 ag 13 and CHRM1 antagonist 8.
Screening O=C1N(Cc2cccc(Cl)c2)C[C@@H]2C[C@@H](c3ccsc3)N3CCC[C@@]123 returned CHO-K1 Ca PAM -6, CHO-K1 Ca ag -1, CHRM1 PAM -30, CHO-K1 Ca antag 11, M1 ag -12 and CHRM1 antagonist 34*.
For COC(=O)C1(CCSC)NC(c2ccc(O)c(OC)c2)C2C(=O)N(c3ccc(C)cc3)C(=O)C21 (centres undefined) the results were CHO-K1 Ca PAM 20, CHO-K1 Ca ag 3, CHRM1 PAM 4, CHO-K1 Ca antag -10, M1 ag 25* and CHRM1 antagonist -5.
Screening CCC(C)NC(=O)Cc1c(C)c2cc3c(cc2oc1=O)OC(C)(C)CC3 (centres undefined) returned CHO-K1 Ca PAM 11, CHO-K1 Ca ag 4, CHRM1 PAM 3, CHO-K1 Ca antag -14, M1 ag -8 and CHRM1 antagonist -8.
For CC(C)c1ccc(N2C(=O)CSC23C(=O)N2CCCc4cccc3c42)cc1 (centres undefined) the results were CHO-K1 Ca PAM 21, CHO-K1 Ca ag 1, CHRM1 PAM -21, CHO-K1 Ca antag -5, M1 ag -8 and CHRM1 antagonist 98*.
`COc1ccc(OC)c(/C=C2/Sc3ccccc3C2=O)c1` gave CHO-K1 Ca PAM -6, CHO-K1 Ca ag 38*, CHRM1 PAM -14, CHO-K1 Ca antag 35*, M1 ag 25* and CHRM1 antagonist 31.
For CCOC(=O)CSc1nc2sc3c(c2c(=O)n1-c1ccc(OCC)cc1)CCN(C)C3 the results were CHO-K1 Ca PAM 1, CHO-K1 Ca ag -1, CHRM1 PAM 9, CHO-K1 Ca antag -6, M1 ag -6 and CHRM1 antagonist -7.
Screening Cc1ccc2nc(-c3ccc(F)cc3)c(Cc3cccc(Cl)c3)n2c1 returned CHO-K1 Ca PAM -9, CHO-K1 Ca ag -1, CHRM1 PAM -6, CHO-K1 Ca antag 32*, M1 ag -7 and CHRM1 antagonist 14.
Screening O=C(CCCNC(=O)c1ccc(Cl)cc1)Nc1ccccc1C(F)(F)F returned CHO-K1 Ca PAM -21, CHO-K1 Ca ag 0, CHRM1 PAM 2, CHO-K1 Ca antag -11, M1 ag -2 and CHRM1 antagonist -8.
For CC1Nc2ncnc(N3CCN(c4ccccc4)CC3)c2N(Cc2ccc(Br)cc2)C1=O (centres undefined) the results were CHO-K1 Ca PAM -1, CHO-K1 Ca ag 0, CHRM1 PAM -11, CHO-K1 Ca antag -9, M1 ag -5 and CHRM1 antagonist 7.
`CCn1c(COc2ccccc2C)nnc1SCC(=O)Nc1cc(C)on1` gave CHO-K1 Ca PAM 12, CHO-K1 Ca ag 0, CHRM1 PAM 12, CHO-K1 Ca antag -18, M1 ag 5 and CHRM1 antagonist -10.

Bioassay records (PubChem BioAssay)
